From PubChem
NPSR antag: qHTS Assay for Antagonists of the Neuropeptide S Receptor: cAMP Signal Transduction; CHO-NPSR cells, cAMP TR-FRET, antagonist mode; Potency, µM (doses to about 38.3 µM), inactives show at the top dose activity change, negative = inhibition, usual class: inhibitors; hit rate 1% among 220,000; also: nearly all actives have a fitted effect of over 50% in size
Target sequence (Q6W5P4 whole entry, looked up): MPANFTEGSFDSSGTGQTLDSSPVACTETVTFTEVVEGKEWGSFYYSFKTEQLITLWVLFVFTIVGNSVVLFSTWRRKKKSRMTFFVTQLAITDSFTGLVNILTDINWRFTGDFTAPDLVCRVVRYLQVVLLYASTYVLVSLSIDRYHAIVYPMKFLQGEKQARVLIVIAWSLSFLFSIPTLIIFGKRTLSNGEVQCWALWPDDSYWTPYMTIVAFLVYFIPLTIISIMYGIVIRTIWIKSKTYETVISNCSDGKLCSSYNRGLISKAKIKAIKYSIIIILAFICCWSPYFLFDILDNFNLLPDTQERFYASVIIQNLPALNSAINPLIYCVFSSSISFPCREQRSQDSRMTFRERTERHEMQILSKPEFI
KinaseGlo FLuc: Counterscreen for Luciferase (Kinase-Glo TM) Inhibition; Potency, µM (titrated, usually from 38.3 µM), for the others: top-dose activity change, negative = inhibition, most hits filed as inhibitors; hit rate 0.28% among 200,000; Kinase-Glo luciferase, ATP luminescence, 8 min; also: nearly all actives have a fitted effect of over 60% in size
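Substrate mix (final 50 mM imidazole pH 7.2, 50 mM KCl, 7 mM MgCl2, 10 uM ATP, 0.01% Tween 20, 0.05% BSA) plus pin-tool compound, then Kinase-Glo detection mix; 8 min ambient, luminescence read.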
Tau fibril FP: qHTS for Inhibitors of Tau Fibril Formation, Fluorescence Polarization; K18 P301L tau heparin fibrillization, Alexa594 FP, 6 h; Potency, µM (highest dose often 57.7 µM), for inactives: top-dose activity, negative = inhibition, most hits filed as inhibitors; hit rate 0.39% among 280,000; AID 1468, 2008; also: nearly all actives have a fitted effect of over 55% in size
Target sequence (P10636 561-689 P618L limits assumed): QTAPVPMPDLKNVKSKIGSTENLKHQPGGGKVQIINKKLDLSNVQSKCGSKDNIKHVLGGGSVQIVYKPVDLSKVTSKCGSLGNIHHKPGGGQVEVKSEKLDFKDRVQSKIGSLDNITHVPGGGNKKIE
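Compound effects on tau fibrillization are measured by Alexa 594 fluorescence polarization (ex 555, em 632 nm). K18 P301L tau is used at 15 uM with 0.24 uM labeled tracer, and 20 uM heparin induces aggregation over 6 hr at 37 C.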
Tau fluor cs: Counterscreen qHTS for Inhibitors of Tau Fibril Formation, Fluorescence Polarization | tau K18 P301L Alexa594 fluorescence, heparin fibrillization | Potency, µM (top dose mostly 57.7 µM), inactives show at the highest dose activity change, negative = decrease | hit rate 0.93% among 280,000 | AID 1463, 2008; also: nearly all actives have a fitted effect of over 55% in size
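Human tau K18 P301L (15 uM unlabeled, 0.24 uM Alexa 594-labeled) in 100 mM sodium acetate pH 7 with 20 uM heparin, 6 hr at 37 C. ThT 30 uM added, 1 hr ambient; Alexa 594 FP and total fluorescence read at 555/632 nm.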
Tau fibril ThT: qHTS for Inhibitors of Tau Fibril Formation, Thioflavin T Binding; Potency, µM (highest dose often 57.4 µM), without a hit: top-dose activity, negative = inhibition, actives largely listed as inhibitors; hit rate 2.1% among 270,000; recombinant tau K18 P301L, heparin-induced fibrillization, ThT fluorescence; also: nearly all actives have a fitted effect of over 55% in size
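ThT emission at 510 nm, taken 1 hr after adding 30 uM dye, quantifies aggregates formed when 20 uM heparin acts on human tau K18 P301L for 6 hr at 37 C.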
Active calls of the source: *; [ ] = another dose, or the depositor's remark. Rows were chosen to be rich in hits. Some 3.3% of all compounds tested hit in one or more screens of this group. Calls follow the shape of the dose curve; as a rule, active = well fitted curve in the direction sought with a large enough effect; inconclusive = small, poorly fitted or top-dose-only effect, or another doubt; inactive = no such curve, though single readings can be large; an effect the other way counts as inactive or inconclusive. % is scaled to controls: 0 for no effect and ±100 for the full control effect; potency is read from the fitted curve at half-maximal effect.

Results for CCc1nc2nc(C)cc(Nc3cc(Cl)ccc3C)n2n1 ?
Tau fibril FP: -2.5%; Tau fluor cs: -7.7%; Tau fibril ThT: -10.5%

Results for O=C(O)c1cccc(Cn2c(Cl)c(/C=N/NC(=O)c3ccccc3)sc2=O)c1 ?
NPSR antag: -10.9%[46.1 µM]; KinaseGlo FLuc: 0.5%; Tau fibril FP: -5.6%; Tau fluor cs: -0.4%; Tau fibril ThT: -9.7%

How did CCC1=C2CC[C@H]3C(=O)N(CC(=O)OC)C(=O)[C@H]3[C@H]2[C@@]2(C)C(=O)N(CC3CC3)C(=O)N2C1=O do in these assays?
KinaseGlo FLuc: -8.9%; Tau fibril FP: -4.3%; Tau fluor cs: -15.5%; Tau fibril ThT: -14.8%

How did COc1ccccc1C1C2=C(N=c3s/c(=C/c4cccc(OCC(=O)O)c4)c(=O)n31)c1ccccc1CC2 (stereo not drawn) do in these assays?
NPSR antag: -43.8%; KinaseGlo FLuc: 0.6%; Tau fibril FP: inconclusive; Tau fluor cs: inconclusive; Tau fibril ThT: 15.8µM*

How did CC(=O)c1ccc(NC(=O)Nc2sc3nc4n(c(=O)c3c2C)CCC(C)CC4)cc1 (stereo not drawn) do in these assays?
Tau fibril FP: inconclusive; Tau fluor cs: 12.6µM*[quencher]; Tau fibril ThT: inconclusive

What do the screens show for `CN(C)CCNC(=O)c1cc2ccccc2oc1=O`?
NPSR antag: -9.9%[46.1 µM]; KinaseGlo FLuc: 2.1%; Tau fibril FP: 5.8%; Tau fluor cs: 4.6%; Tau fibril ThT: -4.0%

Results for Cc1cccc(OCC(=O)Nc2nc3ccc([N+](=O)[O-])cc3s2)c1 ?
NPSR antag: 2.5%[46.1 µM]; KinaseGlo FLuc: 2.7%; Tau fibril FP: -10.0%; Tau fluor cs: inconclusive; Tau fibril ThT: 2µM*

What do the screens show for `COc1ccccc1Nc1nc(-c2sc(NC(=O)c3ccc([N+](=O)[O-])cc3)nc2C)cs1`?
NPSR antag: -15.3%[46.1 µM]; KinaseGlo FLuc: -3.9%; Tau fibril FP: inconclusive; Tau fluor cs: 10µM*[quencher]; Tau fibril ThT: 3.55µM*

How did Cc1[nH]c2ccc(C(=O)N3CCN(c4ccccc4F)CC3)cc2c1C do in these assays?
Tau fibril FP: 11.3%; Tau fluor cs: -22.8%; Tau fibril ThT: -15.3%

Results for FC(F)(F)c1ccc2c(c1)N1CCCC1CN2 (stereo not drawn) ?
NPSR antag: 29.5%; KinaseGlo FLuc: -16.3%; Tau fibril FP: -6.8%; Tau fluor cs: inconclusive; Tau fibril ThT: 17.8µM*

How did Oc1ccc(/C=C\c2cc(O)cc(O)c2)cc1 do in these assays?
KinaseGlo FLuc: -15.7%; Tau fibril FP: 10.0%; Tau fluor cs: 14.1µM*[quencher]; Tau fibril ThT: 14.1µM*

Results for Cc1cc(Nc2cccc(Cl)c2)nc2ccc(NC(=O)c3cccnc3)cc12 ?
Tau fibril FP: -12.1%; Tau fluor cs: 7.94µM*[quencher]; Tau fibril ThT: inconclusive

Results for O=C(O)/C=C/c1cn(-c2ccccc2)nc1-c1ccc(-c2ccc([N+](=O)[O-])cc2)o1 ?
NPSR antag: 58.6%; Tau fibril FP: -1.2%; Tau fluor cs: inconclusive; Tau fibril ThT: 1.12µM*

What do the screens show for `CCOC(=O)COc1ccccc1C1C(C(=O)OC)=C(C)NC2=C1C(=O)c1ccccc12` (stereo not drawn)?
Tau fibril FP: 11.1%; Tau fluor cs: 14.1µM*[quencher]; Tau fibril ThT: 14.1µM*

How did COc1ccc(/C=C2\SC(=S)N(C(C(=O)O)c3ccccc3)C2=O)c(OC)c1 (stereo not drawn) do in these assays?
NPSR antag: -40.9%; Tau fibril FP: -10.7%; Tau fluor cs: -10.7%; Tau fibril ThT: 12.6µM*

How did O=C(NCc1ccccc1)c1ccc2c(=O)n(CC3CCCO3)c(=S)[nH]c2c1 (stereo not drawn) do in these assays?
NPSR antag: -10.0%[46.1 µM]; KinaseGlo FLuc: -1.3%; Tau fibril FP: -4.5%; Tau fluor cs: -21.2%; Tau fibril ThT: -13.6%

Results for O=C(O)C1Sc2[nH]c(=O)sc2C2c3cc(Br)ccc3OC(=O)C12 (stereo not drawn) ?
NPSR antag: -5.1%; Tau fibril FP: -8.9%; Tau fluor cs: -15.0%

How did COc1cccc(NC(=O)Nc2cccnc2)c1 do in these assays?
NPSR antag: 2.7%; Tau fibril FP: -4.1%; Tau fluor cs: -5.8%; Tau fibril ThT: 5.8%

Results for Oc1c(C=Nc2ccccc2Cl)[nH]c2ccccc12 ?
NPSR antag: -11.9%; Tau fibril FP: inconclusive; Tau fluor cs: inconclusive; Tau fibril ThT: 39.8µM*

What do the screens show for `CC1=C/C(=C/N(C)c2ccccc2)C(=O)S1`?
NPSR antag: -11.9%[46.1 µM]; KinaseGlo FLuc: -0.9%; Tau fibril FP: inconclusive; Tau fluor cs: -23.4%; Tau fibril ThT: 20µM*

Results for Cc1nc(N)sc1-c1csc(Nc2ncccn2)n1 ?
NPSR antag: -13.4%; KinaseGlo FLuc: -1.6%; Tau fibril FP: 2.9%; Tau fluor cs: -29.5%; Tau fibril ThT: 3.98µM*

What do the screens show for `CCN(CC)CCCNC(=O)c1ccc(-c2nc(CN3CCc4ccccc43)c(C)o2)cc1`?
Tau fibril FP: 2.7%; Tau fluor cs: -23.9%; Tau fibril ThT: 0.5%

What do the screens show for `Cc1ccc(/C(N)=N/OC(=O)c2cccs2)cc1`?
NPSR antag: 4.0%; KinaseGlo FLuc: -11.0%; Tau fibril FP: -6.6%; Tau fluor cs: -15.3%; Tau fibril ThT: -6.6%

Results for O=[N+]([O-])c1ccc(Nc2ccc3ccccc3c2)nc1 ?
NPSR antag: -29.8%[46.1 µM]; KinaseGlo FLuc: 4.0%; Tau fibril FP: -8.9%; Tau fluor cs: inconclusive; Tau fibril ThT: 1.26µM*

What do the screens show for `Cc1cc(N2CCN(C)CC2)nc2ccc(NC(=O)c3ccccc3F)cc12`?
NPSR antag: -13.7%; KinaseGlo FLuc: 2.1%; Tau fibril FP: -1.7%; Tau fluor cs: inconclusive; Tau fibril ThT: inconclusive

How did COc1ccc(N2CCN(C(=O)c3cn(C)c4ccc(S(=O)(=O)N(C)C5CCCCC5)cc4c3=O)CC2)cc1 do in these assays?
Tau fibril FP: -3.2%; Tau fluor cs: -11.6%; Tau fibril ThT: -0.7%

Results for CCCCC(=O)N/N=C/c1ccc(-c2ccc([N+](=O)[O-])cc2)o1 ?
NPSR antag: 31.6%; KinaseGlo FLuc: 0.0%; Tau fibril FP: 9.0%; Tau fluor cs: inconclusive; Tau fibril ThT: 4.47µM*

How did COc1ccc2c(C)cc(Sc3nnnn3-c3ccccc3)nc2c1 do in these assays?
NPSR antag: -16.8%[46.1 µM]; KinaseGlo FLuc: 3.3%; Tau fibril FP: -9.6%; Tau fluor cs: -26.2%; Tau fibril ThT: -10.2%

What do the screens show for `Cc1cccc(/C(N)=N/OC(=O)c2ccc(F)cc2)c1`?
NPSR antag: 3.5%; KinaseGlo FLuc: 11.2µM*; Tau fibril FP: -11.2%; Tau fluor cs: -3.9%; Tau fibril ThT: -2.8%
